Values joined by “and” are separate entries in the source; they are usually repeats but may differ in a detail not shown here. Equal values may be shown once. About 83,000 compounds went through this panel and 20% of them were active in at least one assay; those are over-represented in the sample as a whole.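 How to read the values: 0–100, growth inhibition (40 = 60% inhibited); 0, no net growth; -100 to 0, cell death (-40 = 40% of starting cells died; -100 = all dead).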 Unmarked numbers belong to inactive results. Active and inactive are the calls of the source. How the source made its calls: active means growth percent below 10; inactive means the rest.

The test system of one test is NCI-H460 lung. Description: NCI-60 one-dose screen, 48 h (100 = growth as untreated, 0 = no growth, -100 = all killed). Conditions: 10 µM unless noted.
In the case of `NC(=O)c1c(NC(=O)/C=C/c2cccs2)sc2c1CCC(=O)C2`, the growth is 58%.

For `CC1=CC(C)(C)NC(=S)N1c1ccc(Cl)cc1`, the growth was 101% and 112%. Same read-out and setting: next, `Cc1cc(N2CCCCC2)nc(NCc2cc(Nc3ccnc4cc(Cl)ccc34)ccc2F)n1`: -22.7% (active).

For the molecule `CCCCCCCC/C=C\CCCCCCCCOc1ccccc1CC(=O)NCC[N+]1(C)CCOCC1`, the growth was 39.4%.

Regarding `COc1nc2ccc(C)cc2cc1/C=[N+](\[O-])c1ccccc1`, the growth was 98.9%.

Another test relates to HOP-92 NSCLC. Described as above. The conditions noted are these: 10 µM unless noted.
As for `O=C(O)C1C2CCC1C(O)C2` (centres undefined), the growth is 108% and 97.6%.

As for `CC1=C2[C@@H](CC1)[C@]1(C)O[C@@](C3CC3)(C[C@H]1OC(=O)CO)[C@H]2OC(=O)/C=C/c1ccccc1`, the growth was 82.2%. Consider `CON1CCC[C@]2(C)[C@H]3CC[C@@H]4[C@H]5[C@@H](O)C(C)(C)CC[C@]5(CO)CC[C@@]4(C)[C@]3(C)CC[C@H]2C1(C)C`, for which the growth is 116%. Still for that read-out and setting: next, `O=C(Nc1ccccc1C(=O)N/N=C(\c1ccccc1)c1ccccn1)c1ccccc1`: 34.9%; `CNC(=O)c1cc(Oc2ccc3nc(NC(=O)Nc4ccc(C(F)(F)F)cc4)sc3c2)ccn1`: 74.4%; `COc1cc(CO)cc2cc3ccccc3nc12`: 103%. As to `Cc1ccc(S(=O)(=O)OC[C@@]2(C)CC[C@]3(C)CC[C@]4(C)C(=CC[C@@H]5[C@@]6(C)CCCNC(C)(C)[C@@H]6CC[C@]54C)[C@@H]3C2)cc1`, the growth is -71.2% (active). Consider `O=C1C(c2c[nH]c3ccccc23)=C(c2coc3cc(Br)ccc23)C(=O)N1O`, for which the growth is 92.1%. Still for that read-out and setting: as for `Cc1ccc(Cc2cnc(NC(=O)c3cc(C)oc3C)s2)cc1`, the figure is 79.1%; as for `CN(Cc1ccccc1)c1nc(Cl)c(C2CC(c3ccc4c(c3)OCO4)=NN2c2cc(Cl)cc(Cl)c2)s1` (centres undefined), 99%; as for `COc1ccc(/C=C/C(=O)c2cc3c(N)c(C(=O)Nc4ccccc4Cl)sc3nc2C)cc1`, 9.45% (active). Same read-out and setting: next, `COc1ccc(/C=N/NC(=O)CN2CCN(c3cc4c(cc3F)c(=O)c(C(=O)O)cn4C3CC3)CC2)cc1O`: 91.8%. On the same count and under the same terms, next, `COc1ccc(-c2csc(NC(=O)CN3CCN(CCO)CC3)n2)cc1NS(=O)(=O)c1cccc2c(N(C)C)cccc12`: 50.7%; `COc1cccc(NC(=O)c2sc3nc(C)c(C(O)c4ccccc4)cc3c2N)c1` (centres undefined): 58.6%.

As to `COc1ccc(N2CCN(S(=O)(=O)c3oc(-c4ccccc4)nc3C#N)CC2)cc1`, the growth is 101%. The same measure, in the same setting: next, `O=S(=O)(O)c1ccc(N=Nc2ccc(N=Nc3cccc4ccccc34)c(S(=O)(=O)O)c2)cc1`: 83.4%; `O=C1/C(=C/c2ccc(F)c(F)c2)CN(C(=O)C(Cl)Cl)C/C1=C\c1ccc(F)c(F)c1`: -62.6% (active); `O=S(=O)(Nc1cc(Sc2cccc3cccnc23)c(O)c2ccccc12)c1ccc(F)cc1`: 4.76% (active). Regarding `COc1cc(Cl)cc(-c2nn(C(=O)NS(=O)(=O)c3ccc(Cl)cc3)cc2-c2ccncc2)c1`, the growth was 26.6%. On the same count and under the same terms, as for `CCN1CCN(CC(=O)Nc2nc3ccc(NCc4ccc(C)cc4)cc3s2)CC1`, the figure is 39%; as for `COc1cc(-c2nc(SCCC(C)C)nc(Nc3ccc(F)cc3)c2C#N)cc(OC)c1OC`, 72.6%; as for `O=C(/C=C/c1ccc([N+](=O)[O-])cc1)c1ccccc1`, 75.9%. The same measure, in the same setting: next, `COc1cc(-c2nn(-c3cccc(NC(=O)CCN4CCN(C)CC4)c3)cc2-c2ccncc2)ccc1Cl`: 22.7%; `N#CC(Cc1cccc2ccccc12)c1cc2ccccc2[nH]1` (centres undefined): 55.6%.

Consider `C#CCOCC1CN(C)C(=O)O1` (centres undefined), for which the growth is 97.8%. On the same count and under the same terms, next, `Cc1ccc(/C=C/c2c(C(=O)/C=C/c3ccccc3)c(C)nc3ccccc23)cc1`: 89.4%; `Cc1ccc(-c2nc(C#N)c(S(=O)(=O)N(C)C)o2)cc1`: 103%. On the same count and under the same terms, next, `O=C(Nc1ncc(Cc2cccc(C(F)(F)F)c2)s1)c1ccc(-n2cnnn2)cc1`: 86.2%; `COc1c(F)cc(-n2c(C(=O)N3CC(F)C3)cc3cccnc32)cc1F`: 82.7%. Turning to `N=C1/C(=C2\NC3C=CC=CC3S2)C(c2ccc(Cl)cc2)C2C(=O)N(c3ccccc3)C(=S)N12` (centres undefined), the growth is 102%. The same measure, in the same setting: as for `COc1ccc(Cl)cc1Nc1nc(C(F)(F)F)ccc1C(=O)N/N=C/c1ccc(N(C)C)cc1`, the figure is 85.4%; as for `Cc1ccc(NC(=O)c2ccc(CN3CCN(C)CC3)cc2)cc1Nc1nccc(-c2cccnc2)n1`, 56.3% and 66.4%. On the same count and under the same terms, next, `C=C1C(=O)O[C@H]2[C@H]1CC/C(COC(=O)NCCCCNC(=O)OC/C1=C/CC[C@@]3(C)O[C@H]3[C@H]3OC(=O)C(=C)[C@@H]3CC1)=C\CC[C@@]1(C)O[C@@H]21`: -32.8% (active).

`C[C@@H]1O[C@@H](O[C@H]2[C@@H](OC(=O)[C@]34CCC(C)(C)C[C@H]3C3=CC[C@@H]5[C@@]6(C)C[C@H](O)[C@H](O[C@@H]7O[C@H](CO)[C@@H](O)[C@H](O)[C@H]7O)[C@@](C)(CO)[C@@H]6CC[C@@]5(C)[C@]3(C)C[C@H]4O)OC[C@@H](O)[C@@H]2O)[C@H](O)[C@H](O[C@@H]2OC[C@@H](O)[C@H](O[C@@H]3OC[C@](O)(CO)[C@H]3O[C@@H]3OC[C@@H](O)[C@H](O)[C@H]3O)[C@H]2O)[C@H]1O[C@@H]1OC[C@](O)(CO)[C@H]1O`: the growth was 103%.

For `NC(=O)c1c(NC(=O)/C=C/c2cccs2)sc2c1CCC(=O)C2`, the growth was 42.4%.

In the case of `CC1=CC(C)(C)NC(=S)N1c1ccc(Cl)cc1`, the growth is 114%. The same measure, in the same setting: next, `Cc1cc(N2CCCCC2)nc(NCc2cc(Nc3ccnc4cc(Cl)ccc34)ccc2F)n1`: -21.9% (active); `CCCCCCCC/C=C\CCCCCCCCOc1ccccc1CC(=O)NCC[N+]1(C)CCOCC1`: 67.2%; `COc1nc2ccc(C)cc2cc1/C=[N+](\[O-])c1ccccc1`: 72.5%.
